Test results as given in PubChem BioAssay (Tox21).
Records with an inconclusive call do not appear. Active and inactive are the calls of the source. Unless noted, calls come from the whole dose curve; as a rule, active = well fitted curve in the direction sought with a large enough effect in the repeat runs; inconclusive = weak or mixed curves; inactive = no such curve, though single readings can be large; an effect the other way counts as inactive or inconclusive.

Tests used:
[1] = qHTS assay for small molecules that induce genotoxicity in human embryonic kidney cells expressing luciferase-tagged ATAD5 (AID 651632); note: nearly all actives have a fitted effect of over 15% in size
Method in brief: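 Luminescent reporter readout, HEK293T ATAD5-luc line: 16 hr drug exposure (37C, 5% CO2) followed by Amplite, 30 min RT.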

[2] = qHTS assay for small molecule agonists of the p53 signaling pathway - cell viability (AID 651633; calls by dose curve;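 note: p53RE-bla HCT reporter cells with a stable beta-lactamase p53 reporter; series mostly up to about 83 µM; nearly all actives have a fitted effect of over 30% in size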)
Method in brief: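 p53RE-bla cells, seeded at 4,000 per well and rested 5 h at 37 C/5% CO2, received compounds in DMSO for 16 h at 37 C. CellTiter-Glo was then added, and luminescence was read after 30 min at room temperature to gauge cytotoxicity.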

[3] = qHTS assay for small molecules that induce genotoxicity in human embryonic kidney cells expressing luciferase-tagged ATAD5 - cell viability (AID 651634; calls by dose curve; note: nearly all actives have a fitted effect of over 25% in size; note: potency is the fitted concentration of half-maximal effect)
Method in brief: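 Viability read: CellTiter-Fluor fluorescence, 30 min at 37C. Cells: HEK293T, luciferase-tagged ATAD5. Exposure: 15.5 hr, 37C, 5% CO2, compound or DMSO vehicle.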

[4] = qHTS assay for small molecule disruptors of the mitochondrial membrane potential - cell viability (AID 720634; calls by dose curve;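 note: human HepG2 liver cancer cells; series mostly up to about 83 µM; nearly all actives have a fitted effect of over 20% in size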)
Method in brief: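 HepG2, 1 hr compound, 37 C. ATP luminescence via CellTiter-Glo, 30 min RT, same well as m-MPI.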

[5] = qHTS assay to test for compound auto fluorescence at 535 nm (green) in HepG2 cells (AID 720675)
[6] = qHTS assay to test for compound auto fluorescence at 590 nm (red) in HEK293 cells (AID 720679)
Method in brief: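 HEK293 cells (2,000/well, 10% dialyzed FBS) attached 4-5 hr, then dosed with compound or DMSO and incubated overnight at 37C, 5% CO2. Red fluorescence read at 540/590 nm, Rose Bengal sodium as reference fluorophore.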

[7] = qHTS assay to test for compound auto fluorescence at 535 nm (green) in HEK293 cells (AID 720680)
[8] = qHTS assay to test for compound auto fluorescence at 460 nm (blue) in HEK293 cell free culture (AID 720681)
Method in brief: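 Test compounds were pinned into cell-free culture medium (DMEM with 10% FBS) and fluorescence was read directly at Ex/Em 405/460 nm. Signals were expressed as fluorescence equivalents of triamterene, with DMSO vehicle as control.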

[9] = qHTS assay to test for compound auto fluorescence at 535 nm (green) in HEK293 cell free culture (AID 720682)
Method in brief: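 Intrinsic compound fluorescence is measured in culture medium containing 10% FBS, with excitation at 485 nm and detection at 535 nm, referenced to fluorescein.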

[10] = qHTS assay to test for compound auto fluorescence at 590 nm (red) in HEK293 cell free culture (AID 720683)
Method in brief: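 Tox21 10K library compounds were pinned into cell-free DMEM with 10% FBS and fluorescence was read at excitation 540 nm. Activity is expressed as Rose Bengal sodium equivalency.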

[11] = qHTS assay to test for compound auto fluorescence at 590 nm (red) in HepG2 cell free culture (AID 720684)
Method in brief: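 Red fluorescence (540 nm excitation, 590 nm emission) was measured after compound transfer into cell-free MEM supplemented with 10% FBS. Values are equivalencies against Rose Bengal sodium.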

[12] = qHTS assay to test for compound auto fluorescence at 535 nm (green) in HepG2 cell free culture (AID 720686)
[13] = qHTS assay to test for compound auto fluorescence at 460 nm (blue) in HepG2 cells (AID 720687)
Method in brief: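 Cells (2,000/well in MEM with 10% FBS) attached overnight at 37 C, then were exposed to compound or DMSO for 1 hr at 37 C, 5% CO2. Fluorescence read at Ex/Em 405/460 nm, expressed as triamterene-equivalent signal.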

[14] = qHTS assay to test for compound auto fluorescence at 590 nm (red) in HepG2 cells (AID 720674)
Method in brief: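 Intrinsic compound fluorescence in the red window (Ex/Em 540/590 nm) is measured in attached HepG2 cells exposed for 1 hr, DMSO vehicle as baseline, benchmarked to Rose Bengal sodium.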

[15] = qHTS assay to test for compound auto fluorescence at 460 nm (blue) in HepG2 cell free culture (AID 720685)
Method in brief: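 Compound (23 nL) or DMSO pinned into cell-free MEM with 10% FBS; blue fluorescence read at 405/460 nm excitation/emission, expressed as auto-fluorescence equivalency to triamterene.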

[16] = qHTS assay to test for compound auto fluorescence at 460 nm (blue) in HEK293 cells (AID 720678)
Method in brief: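 HEK293 cells (2,000/well, medium with 10% dialyzed FBS) attached 4-5 hr, then exposed to compound overnight at 37C, 5% CO2. Blue fluorescence read at 405/460 nm, with triamterene as reference fluorophore.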

[17] = molecular target: Glucocorticoid receptor (Homo sapiens) (UniProt P04150); experiment: qHTS assay to identify small molecule agonists of the glucocorticoid receptor (GR) signaling pathway (AID 720691; active = well fitted activation curve with a large enough effect in the signal ratio in the repeat runs, not every such curve was filed as active; the % refers to the signal ratio)
Sequence of Glucocorticoid receptor (Homo sapiens) (P04150 whole entry, looked up): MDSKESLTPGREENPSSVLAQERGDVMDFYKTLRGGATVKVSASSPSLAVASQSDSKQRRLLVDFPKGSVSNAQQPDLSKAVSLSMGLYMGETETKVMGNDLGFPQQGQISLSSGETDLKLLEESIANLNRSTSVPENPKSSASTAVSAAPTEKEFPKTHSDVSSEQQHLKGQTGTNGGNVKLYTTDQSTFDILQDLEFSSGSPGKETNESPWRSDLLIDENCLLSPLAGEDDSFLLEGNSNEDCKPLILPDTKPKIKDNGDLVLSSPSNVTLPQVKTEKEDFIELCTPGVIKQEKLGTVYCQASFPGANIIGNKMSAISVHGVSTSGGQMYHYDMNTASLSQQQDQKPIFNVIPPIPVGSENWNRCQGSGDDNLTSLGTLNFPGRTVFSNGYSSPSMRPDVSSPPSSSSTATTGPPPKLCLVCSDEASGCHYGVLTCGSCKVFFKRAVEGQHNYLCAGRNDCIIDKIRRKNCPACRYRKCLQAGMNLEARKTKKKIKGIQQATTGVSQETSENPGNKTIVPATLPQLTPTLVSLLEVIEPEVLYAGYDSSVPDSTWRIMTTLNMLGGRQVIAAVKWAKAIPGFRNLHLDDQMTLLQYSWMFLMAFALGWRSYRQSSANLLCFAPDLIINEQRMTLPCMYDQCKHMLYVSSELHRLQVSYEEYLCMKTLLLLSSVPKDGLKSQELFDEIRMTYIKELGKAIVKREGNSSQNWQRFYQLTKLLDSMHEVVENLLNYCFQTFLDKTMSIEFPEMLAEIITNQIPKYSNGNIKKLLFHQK
Method in brief: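 qHTS in GR-bla HeLa cells: 4 h settling at 37 C/5% CO2, 18 h compound incubation at 37 C, 2 h LiveBLAzer B/G FRET substrate at room temperature, fluorescence intensity measured.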

[18] = qHTS assay for small molecule disruptors of the mitochondrial membrane potential (AID 720635); note: potency is the fitted concentration of half-maximal effect
Method in brief: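 HepG2 cells (2,000/well) attached overnight at 37C, then took compound for 1 hr at 37C, 5% CO2. Mito-MPS dye was added for 30 min; fluorescence was read at 490/535 nm (monomers) and 540/590 nm (aggregates).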

[19] = molecular target: Glucocorticoid receptor (Homo sapiens) (UniProt P04150); experiment: qHTS assay to identify small molecule antagonists of the glucocorticoid receptor (GR) signaling pathway (AID 720692; active = well fitted inhibition curve with a large enough effect in the signal ratio in the repeat runs, not every such curve was filed as active; the % refers to the signal ratio)
Method in brief: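 Inhibition of glucocorticoid signalling is measured in HeLa cells with a GRE-controlled beta-lactamase reporter; cells are co-treated with compound and 5 nM dexamethasone (final) for 18 h before FRET substrate readout.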
% is set by controls: 0 for no effect and ±100 for the full control effect.

OC[C@@H](O)[C@H](O)[C@@H](O)[C@@H](O)CO
inactive: outcome [1] | outcome [2] | Potency [3] | outcome [4] | outcome [5] | outcome [6] | outcome [7] | outcome [8] | outcome [9] | outcome [10] | outcome [11] | outcome [12] | outcome [13]

O=S1(=O)CCCC1
inactive: outcome [1] | outcome [2] | Potency [3] | outcome [14] | outcome [6] | outcome [7] | outcome [8] | outcome [9] | outcome [10] | outcome [11] | outcome [15] | outcome [12] | outcome [13]

N#CCCOCCOCCC#N
inactive: outcome [1] | outcome [2] | Potency [3] | outcome [4] | outcome [5] | outcome [16] | outcome [6] | outcome [7] | outcome [9] | outcome [10] | outcome [11] | outcome [15] | outcome [12] | outcome [13] | Potency [17]

BrC/C=C/CBr
inactive: outcome [1] | outcome [2] | Potency [3] | outcome [4] | fluorescence, relative to Rose Bengal [14] -0.458% [at 18.6 µM] | fluorescence, % of fluorescein control [5] -0.0535% [at 18.6 µM] | fluorescence, % of fluorescent control [6] 0.0091% [at 18.6 µM] | fluorescence, % of fluorescein [7] 0.0238% [at 18.6 µM] | fluorescence, % of fluorescent control [8] -0.0065% [at 18.6 µM] | activity change [9] 0.0973% [at 18.6 µM] | fluorescence, % of fluorescent control [10] -0.0344% [at 18.6 µM] | fluorescence, % of fluorescent control [15] -0.08% [at 18.6 µM] | fluorescence, % of fluorescein control [12] -0.0214% [at 18.6 µM] | fluorescence, % of fluorescent control [13] 0.058% [at 18.6 µM]

O=C(O)c1ccccc1C(=O)Nc1ccc(S(=O)(=O)Nc2nccs2)cc1
inactive: outcome [1] | outcome [2] | Potency [3] | Potency [18] | outcome [14] | outcome [5] | outcome [16] | outcome [6] | outcome [7] | outcome [8] | outcome [9] | outcome [10] | outcome [11] | outcome [15] | outcome [12] | outcome [13] | Potency [17]

COc1cc([N+](=O)[O-])ccc1N
inactive: outcome [1] | outcome [2] | outcome [5] | outcome [16] | outcome [6] | outcome [7] | outcome [8] | outcome [9] | outcome [10] | outcome [11] | outcome [15] | outcome [12] | outcome [13] | Potency [17] | outcome [19]
active: Potency [3] 54.5 µM

CC(C)COC(=O)CCCCC(=O)OCC(C)C
inactive: outcome [1] | outcome [2] | Potency [3] | outcome [4] | outcome [14] | outcome [16] | outcome [6] | outcome [7] | outcome [8] | outcome [9] | outcome [10] | outcome [11] | outcome [15] | outcome [12] | outcome [13]

CCCCCCCC/C=C\CCCCCCCC(=O)OC[C@@H](O)[C@H]1OC[C@H](O)[C@H]1O
inactive: outcome [1] | outcome [2] | Potency [3] | Potency [18] | outcome [14] | outcome [5] | outcome [16] | outcome [6] | outcome [7] | outcome [9] | outcome [10] | outcome [15] | outcome [12] | outcome [13] | Potency [17] | outcome [19]

CC(C)(C)c1ccc(C=O)cc1
inactive: outcome [1] | outcome [2] | outcome [4] | Potency [18] | outcome [14] | outcome [5] | outcome [6] | outcome [7] | outcome [8] | outcome [9] | outcome [10] | outcome [11] | outcome [15] | outcome [12] | outcome [13] | Potency [17]

Cc1ccccc1N1CCN(CCc2nnc3n2CCCC3)CC1
inactive: outcome [1] | outcome [2] | outcome [4] | outcome [14] | outcome [5] | outcome [16] | outcome [6] | outcome [7] | outcome [8] | outcome [9] | outcome [10] | outcome [15] | outcome [12] | outcome [13] | Potency [17] | outcome [19]

O=C(Nc1cccc(C2=NCCN2)c1)Nc1cccc(C2=NCCN2)c1
inactive: outcome [1] | outcome [2] | outcome [4] | outcome [14] | outcome [5] | outcome [16] | outcome [6] | outcome [7] | outcome [8] | outcome [9] | outcome [10] | outcome [11] | outcome [15] | outcome [12] | outcome [13] | Potency [17]

CN[C@@H]1[C@@H](O)[C@@H](O[C@@H]2[C@H](O)[C@H](O[C@H]3OC(CN)=CC[C@H]3N)[C@@H](N)C[C@H]2N)OCC1(C)O (stereo not given in full)
inactive: outcome [1] | Potency [3] | outcome [4] | outcome [14] | outcome [5] | outcome [16] | outcome [6] | outcome [7] | outcome [8] | outcome [9] | outcome [10] | outcome [11] | outcome [12] | outcome [13] | Potency [17]

CCCCC[Si](OCC)(OCC)OCC
inactive: outcome [1] | outcome [2] | outcome [4] | outcome [14] | outcome [5] | outcome [6] | outcome [7] | outcome [8] | outcome [9] | outcome [10] | outcome [15] | outcome [12] | outcome [13] | Potency [17]
active: Potency [18] 48.6 µM

O=C(CN1CCN(Cc2ccc3c(c2)OCO3)CC1)N1c2ccccc2Sc2ccccc21
inactive: outcome [1] | outcome [2] | outcome [4] | outcome [5] | outcome [16] | outcome [6] | outcome [7] | outcome [9] | outcome [10] | outcome [15] | outcome [12] | outcome [13]

O=CN1CCOCC1
inactive: outcome [1] | outcome [2] | outcome [4] | outcome [16] | outcome [6] | outcome [7] | outcome [8] | outcome [9] | outcome [10] | outcome [11] | outcome [15] | outcome [12] | outcome [13]

Cn1c(=O)c2c(ncn2CC2OCCO2)n(C)c1=O
inactive: outcome [1] | Potency [3] | outcome [4] | outcome [5] | outcome [16] | outcome [6] | outcome [7] | outcome [9] | outcome [10] | outcome [11] | outcome [15] | outcome [12] | outcome [13]

O=S(=O)(O)SSS(=O)(=O)O
inactive: outcome [1] | outcome [2] | outcome [4] | outcome [14] | outcome [5] | outcome [16] | outcome [6] | outcome [7] | outcome [8] | outcome [9] | outcome [10] | outcome [11] | outcome [15] | outcome [12] | outcome [13]
